Bioassay records (PubChem)
CHX counter = Cycloheximide Counterscreen for Small Molecule Inhibitors of Shiga Toxin | cell reporter, cycloheximide protein synthesis inhibition counterscreen | AID 2314, 2010 | 300,000 compounds, 12% hits | max response, %; in the data active = max response mostly above about 13%, no sharp cut-off; inactive = mostly below about 14%; also: read at 38.3 µM for the half of the compounds with a filed dose; 0% is about no effect
Pf growth 96h = Primary qHTS for delayed death inhibitors of the malarial parasite plastid, 96 hour incubation. P. falciparum luciferase reporter growth, 96 h. 320,000 compounds, 6.9% hits. Potency, µM (top dose mostly 28.7 µM), without a hit: at the top dose activity change, negative = inhibition, usual class: inhibitors; also: potency is read from the fitted curve at half-maximal effect; % is scaled to controls: 0 for no effect and ±100 for the full control effect
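Plates of compound plus infected erythrocytes (2% hematocrit, 0.05% parasitemia final) incubate 96 hours, 37 C, 5% CO2. Detection reagent added; reduced luminescence from the parasites' luciferase reporter flags inhibition.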
AMA1-RON2 inh = qHTS for Inhibitors of AMA1-RON; Towards Development of Antimalarial Drug Lead: Primary Screen | 360,000 compounds, 0.2% hits | Plasmodium falciparum AMA1 (3D7) - RON2 peptide interaction | AlphaScreen AMA1-biotinylated RON2 peptide binding | Potency, µM (highest dose often 58.2 µM), without a hit: at the top dose activity change, negative = inhibition, hits mostly inhibitors | AID 720542, 2013;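 also: potency is read from the fitted curve at half-maximal effect; 0% = vehicle wells and -100% = peptide control; nearly all actives have a fitted effect of over 45% in size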
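AMA1 (3D7) with his tag at 25 nM final met compounds first, then biotinylated RON2 peptide at 25 nM; detection used donor plus acceptor beads, 10 µg/mL apiece, read by AlphaScreen after 30 min at room temperature.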
Pf growth 48h = Primary qHTS for delayed death inhibitors of the malarial parasite plastid, 48 hour incubation; 310,000 compounds, 5.9% hits; P. falciparum luciferase growth in erythrocytes, 48 h; Potency, µM (top dose mostly 28.7 µM), for the others: at the top dose activity change, negative = inhibition, usual class: inhibitors; AID 504832, 2011; also: potency is read from the fitted curve at half-maximal effect; % is scaled to controls: 0 for no effect and ±100 for the full control effect
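Luminescence readout; reporter = integrated firefly luciferase in P. falciparum. RBC culture at 2% hematocrit, 0.1% parasitemia final, 37 C/5% CO2; decreased signal taken as growth inhibition.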
HCV inhibitor = qHTS Assay for Inhibitors of Hepatitis C Virus (HCV). AID 651820, 2012. Potency, µM (titrated, usually from 41.8 µM), without a hit: at the top dose activity change, negative = inhibition, most hits filed as inhibitors. 340,000 compounds, 3.4% hits. Huh7.5.1 HCVcc-Cre infection, luciferase reporter, 44 h; also: potency is read from the fitted curve at half-maximal effect; % is scaled to controls: 0 for no effect and ±100 for the full control effect
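After 44 h co-culture of compound, cells and HCVcc-Cre (~0.5 moi), substrate is added for 15 min at room temperature and luciferase measured over 15 sec. Cells were seeded at 1,000/well and pre-cultured 4 h.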
Shiga inhibitor = A qHTS for Small Molecule Inhibitors of Shiga Toxin; Vero cells, Shiga toxin protein synthesis inhibition reporter; inhibition, % at 38.7 µM; 290,000 compounds, 9.2% hits; in the data active = inhibition mostly above about 28%, no sharp cut-off; inactive = mostly below about 43%; also: 0% is about no effect
Active calls of the source: *; [ ] = remark or other dose. Rows were chosen to be rich in hits. Some 21% of all compounds tested hit in one or more screens of this group. Unless noted, calls follow the shape of the dose curve; as a rule, active = well fitted curve in the direction sought with a large enough effect; inconclusive = small, poorly fitted or top-dose-only effect, or another doubt; inactive = no such curve, though single readings can be large; an effect the other way counts as inactive or inconclusive.

Screening CCCn1c(SCC(=O)Nc2cccc(C(=O)OC)c2)nnc1-c1cccnc1 returned CHX counter -1, Pf growth 96h 10µM*, AMA1-RON2 inh 1%, Pf growth 48h 7%, HCV inhibitor 7% and Shiga inhibitor -2.
Screening COc1c(C)cc(S(=O)(=O)NCc2ccco2)c(C)c1C returned CHX counter 15*, Pf growth 96h inconclusive, AMA1-RON2 inh -1%, Pf growth 48h inconclusive, HCV inhibitor 13% and Shiga inhibitor 21.
Screening CNc1cnn(-c2ccccc2)c(=O)c1Cl returned CHX counter -3, Pf growth 96h 31%, AMA1-RON2 inh 15%, Pf growth 48h 21%, HCV inhibitor -3% and Shiga inhibitor 37.
Screening COc1ccc(Cc2nc(C(=O)Nc3ccc(F)cc3)cs2)cc1 returned CHX counter 14, Pf growth 96h -1%, AMA1-RON2 inh 3%, HCV inhibitor 10µM* and Shiga inhibitor 13.
Screening CC(=O)Nc1ccc(S(=O)(=O)Nc2ccc3c(c2)OCO3)cc1 returned CHX counter -3, Pf growth 96h 23%, AMA1-RON2 inh -6%, Pf growth 48h 24%, HCV inhibitor 1% and Shiga inhibitor -8.
Screening COC(=O)c1c(NC(=O)COC(=O)c2ccc(O)cc2)sc2c1CCCCC2 returned CHX counter -1, Pf growth 96h inconclusive, AMA1-RON2 inh -9%, Pf growth 48h inconclusive, HCV inhibitor 3.2µM* and Shiga inhibitor -27.
Screening Cc1cc2nc(CCN(C(=S)NCC3CCCO3)C3CCCC3)[nH]c2cc1C (stereo not drawn) returned CHX counter -4, Pf growth 96h inconclusive, AMA1-RON2 inh -1%, Pf growth 48h -24%, HCV inhibitor 11µM* and Shiga inhibitor 3.
Screening O=C(Nc1ccccn1)c1cc(-c2cccnc2)nc2ccc(Br)cc12 returned CHX counter -5, Pf growth 96h 3%, AMA1-RON2 inh 17%, Pf growth 48h 3.7µM*, HCV inhibitor 8% and Shiga inhibitor -11.
`CS(=O)(=O)N(CC(=O)Nc1cccc([N+](=O)[O-])c1)c1ccccc1` gave CHX counter -4, Pf growth 96h 26%, AMA1-RON2 inh 3%, Pf growth 48h 16%, HCV inhibitor -6% and Shiga inhibitor 13.
COc1ccc(C2(c3ccc(OC)cc3)NC(=O)N(CC(=O)Nc3ccc(OC)c(OC)c3)C2=O)cc1 was read as CHX counter -5, Pf growth 96h inconclusive, AMA1-RON2 inh -24%, Pf growth 48h 6.6µM*, HCV inhibitor inconclusive and Shiga inhibitor -7.
O=C(COc1ccc(Br)cc1F)NC1CC1 was read as AMA1-RON2 inh 24% and HCV inhibitor 2%.
For COc1cc(/C=N/Nc2nc3ccccc3[nH]2)cc(OC)c1O the results were CHX counter 18*, Pf growth 96h 0.93µM*, AMA1-RON2 inh 24%[11.6 µM], Pf growth 48h 1.7µM*, HCV inhibitor -8% and Shiga inhibitor 73.
`Cc1ccc(C2(c3noc(CN4CCC(c5ccncc5)CC4)n3)CCCC2)cc1` gave CHX counter -7, Pf growth 96h 12µM*, AMA1-RON2 inh inconclusive, Pf growth 48h inconclusive, HCV inhibitor 10µM* and Shiga inhibitor -15.
Screening CCc1cccc(OCC(=O)Nc2ccc(C)c(S(=O)(=O)N3CCCCCC3)c2)c1 returned Pf growth 96h inconclusive, AMA1-RON2 inh -1%, Pf growth 48h inconclusive and HCV inhibitor 8.9µM*.
Brc1cccc(Cn2c(-c3cncs3)nc3ccccc32)c1 was read as CHX counter 12, Pf growth 96h 8.3µM*, AMA1-RON2 inh -11%, Pf growth 48h 10µM*, HCV inhibitor inconclusive and Shiga inhibitor 32*.
Screening O=C(Cc1ccccc1)c1ccc(O)cc1O returned AMA1-RON2 inh -3% and HCV inhibitor -4%.
O=C(O)c1cc(-c2ccco2)nc2ccccc12 was read as CHX counter -2, Pf growth 96h 0%, AMA1-RON2 inh -19%, Pf growth 48h 34%, HCV inhibitor 3% and Shiga inhibitor -25.
`COc1ccc(C)cc1-n1nnnc1SCc1nc(N)nc(N(C)C)n1` gave AMA1-RON2 inh 6%.
CC(C)CCSc1nc2c(c(=O)[nH]c(=O)n2C)n1CCCc1ccccc1 was read as CHX counter 5, Pf growth 96h 5.9µM*, AMA1-RON2 inh 5%, Pf growth 48h 0%, HCV inhibitor 3% and Shiga inhibitor 22.
For COc1ccc(C(=O)CNc2ccccc2C#N)cc1 the results were CHX counter 28*, Pf growth 96h -29%, AMA1-RON2 inh 2%, Pf growth 48h 4%, HCV inhibitor -8% and Shiga inhibitor 76*.
`CCN(CC)CCCNC(=O)c1cn(CC(C)C)c(=O)c2c1c1ccccc1n2C` gave CHX counter -3, Pf growth 96h 7%, AMA1-RON2 inh -5%, Pf growth 48h 8%, HCV inhibitor -16% and Shiga inhibitor -4.
COc1ccc(NC(=S)N2CCN(C(=O)c3ccco3)CC2)c(OC)c1 was read as CHX counter -2, Pf growth 96h inconclusive, AMA1-RON2 inh 0%, Pf growth 48h 1%, HCV inhibitor inconclusive and Shiga inhibitor -3.
Screening Cc1csc2nc(O)c(C(=O)NCCCc3ccccc3)c(=O)n12 returned Pf growth 96h 48%, AMA1-RON2 inh 77%, Pf growth 48h -1% and HCV inhibitor inconclusive.
CCCCn1c(N)c(N(CCOC)C(=O)COC(=O)c2cc(CCC)c(C)s2)c(=O)[nH]c1=O was read as Pf growth 96h inconclusive, AMA1-RON2 inh 18%, Pf growth 48h inconclusive and HCV inhibitor -14%.
CN(C)C(=O)c1sccc1Oc1ccc(F)cc1[N+](=O)[O-] was read as CHX counter 4, Pf growth 96h 5%, AMA1-RON2 inh 14%, Pf growth 48h 15%, HCV inhibitor 6% and Shiga inhibitor -4.
For CS(=O)(=O)NN1C(=O)c2ccccc2NC1c1cc2ccccc2nc1Cl (stereo not drawn) the results were CHX counter 16*, Pf growth 96h 13%, AMA1-RON2 inh -13%, Pf growth 48h 12%, HCV inhibitor -2% and Shiga inhibitor -8.
Screening CCc1ccccc1NC(=O)CN1CCN(C(=O)CCC(=O)N2CCC(c3ccccc3)=N2)CC1 returned Pf growth 96h inconclusive, AMA1-RON2 inh 0%, Pf growth 48h inconclusive and HCV inhibitor inconclusive.
For Cc1ccccc1CC1(CO)CCCN(C(=O)CCN2CCCO2)C1 (stereo not drawn) the results were CHX counter 17*, Pf growth 96h 2.6µM*, AMA1-RON2 inh -7%, Pf growth 48h 5%, HCV inhibitor 18% and Shiga inhibitor 36*.
For Cc1ccc(CNC(=O)c2ccc([N+](=O)[O-])o2)cc1 the results were CHX counter -2, Pf growth 96h 8.3µM*, AMA1-RON2 inh 0%, Pf growth 48h inconclusive, HCV inhibitor inconclusive and Shiga inhibitor 15.
Screening COc1cc(/C=C2\C(=N)N3N=C(S(C)(=O)=O)SC3=NC2=O)ccc1OCCOc1ccccc1C returned CHX counter 18, Pf growth 96h inconclusive, AMA1-RON2 inh 3%, Pf growth 48h 10µM*, HCV inhibitor 19% and Shiga inhibitor -6.
